Where a name gives a salt, the structure may show the parent alone.
How the values were obtained:
Experiment in all cases: cell proliferation relative to vehicle (% of vehicle); higher = less growth inhibition
Details in all cases: 72 h
[1] = test system: U2932 TK216-resistant clone 2
In short: (§1)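 Parental U2932 cells (ABC-DLBCL) and two clones made resistant to an ETS-targeting agent by almost a year of repeated exposure were treated for 72 h with 348 targeted inhibitors at 500 nM or 50 nM. MTT was then applied for 4 h, the reaction was stopped with 25% SDS, and absorbance was measured on a Cytation 3. Values express proliferation as percent of proliferating cells compared with DMSO vehicle.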

[2] = test system: U2932 TK216-resistant clone 3
In short: as §1

[3] = test system: U2932 parental
In short: as §1

SMILES | cell proliferation ([1]; 50 nM) | cell proliferation ([1]; 500 nM) | cell proliferation ([2]; 50 nM) | cell proliferation ([2]; 500 nM) | cell proliferation ([3]; 50 nM) | cell proliferation ([3]; 500 nM)
CC[C@@]1(O)C(=O)OCc2c1cc1n(c2=O)Cc2cc3c(CN(C)C)c(O)ccc3nc2-1 [Topotecan HCl] | 9.75 | 5 | 12.8 | 5.92 | 11.1 | 2.71
Cn1c(Nc2ccc(C(F)(F)F)cc2)nc2cc(Oc3ccnc(-c4ncc(C(F)(F)F)[nH]4)c3)ccc21 | 96.1 | 80.7 | 98.8 | 96.7 | 95.6 | 88
CC(C)(C#N)c1cc(Cn2cncn2)cc(C(C)(C)C#N)c1 [Anastrozole] | 99.8 | 108 | 103 | 101 | 105 | 96.7
CN1C(=O)C(Cc2c[nH]c3ccccc23)NC1=S (stereo not drawn) [Necrostatin-1] | 103 | 93.1 | 95.6 | 102 | 95 | 94.8
CCc1cncnc1N1CCN(Cc2nc3ccc(C(F)(F)F)cc3[nH]2)CC1 | 100 | 101 | 96 | 100 | 88.9 | 92
Oc1ccc(/C=C/c2cc(O)cc(O)c2)cc1 [Resveratrol] | 102 | 111 | 102 | 106 | 103 | 101
CN(CCOc1ccc(CC2SC(=O)NC2=O)cc1)c1ccccn1 (stereo not drawn) [Rosiglitazone] | 100 | 101 | 98.8 | 104 | 94 | 95.2
Nc1ccn([C@@H]2O[C@H](CO)[C@@H](O)C2(F)F)c(=O)n1 [Gemcitabine] | 15.3 | 14.9 | 20.1 | 19.1 | 12.5 | 14.6
Cc1nc(NC(=O)N2CCC[C@H]2C(N)=O)sc1-c1ccnc(C(C)(C)C(F)(F)F)c1 | 98.4 | 78.7 | 96.2 | 85 | 97.7 | 91
O=C(O)C1(C(=O)O)CCC1.[NH2-].[NH2-].[Pt+2] [Carboplatin] | 99.7 | 104 | 90.2 | 99.1 | 104 | 95.3
CC(=O)O[C@@]12CO[C@@H]1C[C@H](O)[C@@]1(C)C(=O)[C@H](O)C3=C(C)[C@@H](OC(=O)[C@H](O)[C@@H](NC(=O)OC(C)(C)C)c4ccccc4)C[C@@](O)([C@@H](OC(=O)c4ccccc4)[C@H]21)C3(C)C [Docetaxel] | 8.81 | 11.6 | 5.58 | 6.54 | 9.62 | 9.31
O=C(/C=C/c1ccc2ccccc2n1)c1ccncc1 | 99.7 | 83.1 | 102 | 88.3 | 98.2 | 89.1
Oc1ccc(Nc2nc(-c3ccc(Cl)cc3)cs2)cc1 | 109 | 94.9 | 111 | 103 | 97 | 95.5
N#Cc1c(Oc2ccc(F)c(NC(=O)Cc3cccc(C(F)(F)F)c3)c2)ccc2nc(NC(=O)C3CC3)sc12 | 104 | 92.8 | 107 | 103 | 95.9 | 98.6
CCNc1nc(Nc2cc(F)c(C(=O)N3CCOCC3)cc2OC)ncc1C(F)(F)F | 101 | 97.4 | 97.8 | 104 | 104 | 101
CNC(=O)c1cccc(-c2ccc3c(N4CCOC[C@@H]4C)nc(N4CCOC[C@@H]4C)nc3n2)c1 | 102 | 52.9 | 93.8 | 55.6 | 91.7 | 46.4
CCCCCCCCCCCC1=C(O)C(=O)C=C(O)C1=O [Embelin] | 90.5 | 98.8 | 103 | 103 | 100 | 89.7
OCCn1cc(-c2cnc3nnn(Cc4ccc5ncccc5c4)c3n2)cn1 | 111 | 107 | 105 | 107 | 99.4 | 104
CCc1ccc(/C=C2/SC(=S)NC2=O)cc1 | 105 | 103 | 102 | 99.4 | 94.2 | 104
COc1cc2nccc(Oc3ccc(NC(=O)C4(C(=O)Nc5ccc(F)cc5)CC4)cc3)c2cc1OC | 102 | 98 | 100 | 106 | 95.4 | 99.2
O=C(Nc1cccc(Nc2ncc(Br)c(NCCc3cnc[nH]3)n2)c1)N1CCCC1 | 95.7 | 87 | 103 | 77 | 99.6 | 68.1
O=C(NCCCNc1nc(Nc2cccc(NC(=O)N3CCCC3)c2)ncc1I)c1cccs1 | 98.5 | 98.8 | 99.5 | 95.7 | 97.2 | 92.1
CC(=O)Nc1cccc(-n2c(=O)n(C3CC3)c(=O)c3c(Nc4ccc(I)cc4F)n(C)c(=O)c(C)c32)c1 | 103 | 105 | 98.2 | 93.7 | 92.9 | 94.4

Reference: the supplement of paper PMC13172266
